Sfp inh – blocks B. subtilis Sfp PPTase activity; Q9F4F7; Biochemical Sfp PPTase activity, qHTS; Potency, µM, inactives show largest response in the series, negative = inhibition, most hits filed as inhibitors; 310,000 compounds, 3.5% hits; AID 1490;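 note: the enzyme is Sfp with the accession as filed and its product quenches rhodamine fluorescence; 0% = enzyme reaction without inhibitor and -100% = no enzyme wells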
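Compounds were incubated with enzyme (final 15 nM) for 15 min at room temperature before substrate addition started the reaction. Fluorescence at 525 nm excitation, 598 nm emission was recorded immediately and after 30 minutes.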
G9a inh – inhibitors of human histone lysine methyltransferase G9a; Q96KQ7; G9a H3K9 monomethylation, AlphaScreen, 2 h; Potency, µM (highest dose often 102 µM), inactives show top-dose activity, negative = inhibition, usual class: inhibitors; 350,000 compounds, 8.8% hits; AID 504332; note: % is set by controls: 0 for no effect and ±100 for the full control effect; nearly all actives have a fitted effect of over 75% in size
Target sequence (Q96KQ7 913-1193 limits assumed): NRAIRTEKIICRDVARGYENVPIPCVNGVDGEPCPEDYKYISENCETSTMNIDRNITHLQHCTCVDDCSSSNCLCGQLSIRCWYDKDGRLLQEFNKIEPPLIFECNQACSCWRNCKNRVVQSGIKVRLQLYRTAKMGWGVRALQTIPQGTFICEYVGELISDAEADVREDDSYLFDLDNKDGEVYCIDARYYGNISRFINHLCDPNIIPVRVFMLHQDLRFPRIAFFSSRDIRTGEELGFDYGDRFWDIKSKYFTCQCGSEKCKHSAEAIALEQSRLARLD
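AlphaScreen read-out: biotin-H3K9 peptide (500 nM) methylation by 20 nM enzyme with 20 uM SAM, 2 h at room temperature after 15 min compound preincubation; anti-monomethyl H3K9 antibody plus donor/acceptor beads, 10 min dark.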
Glioma ERSR ind – inducers of ER stress response in human glioma cells | U87-MG GRP78 promoter luciferase reporter, 16 h | Potency, µM, for inactives: top-dose activation, hits mostly activators | 420,000 compounds, 0.02% hits | AID 602332; note: series mostly up to about 76 µM; % of control where 0% means no effect; nearly all actives have a fitted effect of over 35% in size
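ERSR induction read as luciferase luminescence (Bright-Glo, 10 min at room temperature) in stably transfected human U87-MG glioma cells exposed to compounds for 16 h, using GRP78 as sensor.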
ALOX12 inh – blocks human arachidonate 12S-lipoxygenase | P18054 | purified 12hLO, xylenol orange hydroperoxide absorbance | Potency, µM (doses to about 108 µM), for inactives: at the highest dose activity change, negative = inhibition, hits mostly inhibitors | 580,000 compounds, 1.1% hits | AID 1671190; note: % is set by controls: 0 for no effect and ±100 for the full control effect
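Hydroperoxide product was detected by ferrous iron/xylenol orange as the 573 to 405 nm absorbance ratio. Arachidonic acid at 40 uM (final) was turned over for 30 min at room temperature by 150 nM human 12hLO, pH 7.0 Hepes buffer, after 15 min compound preincubation.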
VDR inh – blocks the human vitamin D receptor | VDR-SRC2-3 peptide fluorescence polarization, 2 h | 400,000 compounds, 0.93% hits | Potency, µM, for the others: max response, negative = inhibition, actives largely listed as inhibitors | P11473; note: % is set by controls: 0 for no effect and ±100 for the full control effect
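Compounds are added to VDR with labelled SRC2-3 coactivator peptide and held 2 h at room temperature. Inhibition of the VDR–peptide interaction is then read as a change in fluorescence polarization.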
* hit, by the source's call; ? = inconclusive; . = no result given; ! = not active in a repeat; [ ] = remark or other dose. Shown is part of a subset that was picked to be rich in hits. Calls come from the whole dose curve; as a rule, active = well fitted curve in the direction sought with a large enough effect; inconclusive = small, poorly fitted or top-dose-only effect, or another doubt; inactive = no such curve, though single readings can be large; an effect the other way counts as inactive or inconclusive. Potency is the fitted concentration of half-maximal effect.

SMILES | Sfp inh | G9a inh | Glioma ERSR ind | ALOX12 inh | VDR inh
COc1ccc(OC)c(Nc2nc(N(C)c3ccccc3)nc(N)c2[N+](=O)[O-])c1 | -6.3% | 35.5µM* | -6.4% | 5.6% | -13.5%
CCN(Cc1cc(=O)n2cc(Cl)c(C)c(Cl)c2n1)Cc1nc2ccccc2c(=O)[nH]1 | -7.7% | 50.1µM* | 2.5% | ? | -23.3%
O=C(Nc1cccc(Cl)c1)c1ccc(OC(=S)N2CCOCC2)cc1 | 17.7% | -24.3% | 0.9% | 17.7% | -7.6%
COc1cc(/C=N/Nc2ccc([N+](=O)[O-])cn2)cc(OC)c1O | -7.0% | 8.91µM* | 1.0% | -3.3% | -5.9%
CCCOc1ccc(C(=O)NNC(=S)NC(=O)c2ccccc2)cc1 | 12.5% | ? | ? | 35.5µM* | -13.2%
O=C(O)c1ccc(/C=N/N2CCN(Cc3ccccc3)CC2)cc1 | 8.2% | ? | -4.5% | 17.2% | -1.3%
CC(NC(=O)c1ccc2c(c1)NC(=O)CS2)C1CC1 (configuration not stated) | . | . | . | -18.5% | .
CCC1(C)Cc2c(C#N)c(N)sc(=S)c2CO1 (configuration not stated) | 12.6µM* | ? | -3.4% | ? | 3.2%
O=C1N(Cc2cccc(Cl)c2)C[C@@H]2C[C@@H](c3ccccn3)N3CCC[C@@]123 | 50.1µM* | 25.1µM* | 0.6% | -3.9% | -26.1%
O=C(NC1CCCC(C(F)(F)F)C1)c1cnc2ccccn2c1=O (configuration not stated) | . | . | . | -51.4% | .
COc1cccc(CN(C)CC(=O)Nc2cc(C)nn2-c2ccccc2C)c1 | . | . | . | 17.5% | .
C/C(=N\Nc1ccccc1Cl)c1ccc(-n2ccnc2)cc1 | -17.7% | 10µM* | -0.9% | ? | -22.5%
Cc1noc(NS(=O)(=O)c2ccc(N/C=C\C(=O)c3ccc(F)cc3)cc2)c1C | -15.0% | . | 10.3% | ? | -16.5%
CC(C)N1C[C@@H]2C[C@H]1C(=O)N(CC1CC1)c1ccccc1O2 | . | . | . | 39.8%[176 µM] | .
CCOC(=O)N(C)CC(=O)NC1CCCC1 | . | . | . | 15.5% | .
CCc1cc2c(=O)n(CCCOC)c(SCC(=O)Nc3oc(C)c4c(C)n[nH]c(=O)c34)nc2s1 | . | 56.2µM* | -1.0% | ? | 4.0%
CCOc1ccc(S(=O)(=O)NCc2ccncc2)cc1NC(=O)c1ccccc1 | . | 56.2µM* | -4.2% | -6.1% | 6.0%
CCOC(=O)N1CCC(=NNc2ncc(C(F)(F)F)cc2Cl)CC1 | ? | 9.9% | 1.1% | -15.5% | -19.1%
O=C(O)c1ccnc(C(=O)O)c1 | 35.5µM* | ? | 1.7% | 4.6% | 9.5%
Cc1ccccc1CCNC(=O)C1CC2CCCC(C1)C2=O (configuration not stated) | . | . | . | -2.6% | .
C=CCNC(=S)Nc1ccc(N(C)C)cc1 | 10.0% | -10.0% | 2.4% | ? | 79.4µM*
O=C(CCN1C(=O)c2ccccc2C1=O)Nc1ccccc1C(F)(F)F | -26.9% | 44.7µM* | -2.5% | -16.7% | -21.7%
Cc1ccccc1NC(=O)Cc1nc(COC(=O)C(C)C)cs1 | 1.3% | ? | 3.7% | -9.0% | 12.7%
[O-]/C(=C(\C(=S)NCc1ccco1)[n+]1ccccc1)c1ccccc1Br | 12.6µM* | ? | -2.7% | ? | 27.8%
Cc1cc(C(F)(F)F)nn1CC(=O)Nc1c(F)cc(F)cc1Br | . | . | . | 23.1% | .
SMILES | Sfp inh | G9a inh | Glioma ERSR ind | ALOX12 inh | VDR inh
CCn1c2c(c(=N)c3c1CCC3)CCCC2 | 3.7% | 7.8% | 3.2% | 136.8% | 5.7%
CN(/N=C/c1ccccc1O)C(=S)c1ccccc1 | ? | . | 4.0% | ? | 16.0%
Cc1noc(NS(=O)(=O)c2ccc(N/C=C\C(=O)c3ccccc3)cc2)c1C | -1.8% | 50.1µM* | 8.1% | ? | 2.3%
COc1ccc(C(CNC(=O)CCc2nnc(-c3ccsc3)o2)N(C)C)cc1 (configuration not stated) | . | . | . | 6.6% | .
O=C(O)Cc1sc(Nc2ccc(C(=O)O)cc2)nc1-c1ccccc1 | . | 1.7%[59 µM] | 1.8% | -21.6% | -6.2%
CCOc1ccc(NC(=O)c2ccc(C)cc2)c2cccnc12 | . | . | . | 30.2% | .
CN(C)S(=O)(=O)c1cc(NC(=O)CNCc2ccccc2)ccc1Cl | -29.3% | 2.24µM* | -4.3% | ? | -9.9%
O=C(Nc1ccsc1)N[C@H]1C[C@H]2C(=O)NC[C@@H](CCC(=O)N3CCCCC3)N2C1 | . | . | . | -0.9%[176 µM] | .

Screening data from PubChem.
